Shown are actives, neighbours in structure and some others; about 1.7% of the full set was active somewhere.
GLP-1R agonist = qHTS of GLP-1 Receptor Agonists; 0.007% of 380,000 active; Potency, µM (titrated, usually from 45.6 µM), inactives show at the top dose activation, actives largely listed as activators; HEK293 GLP-1R CRE-luciferase, luminescence, 4-6 h; cells express a hypersensitive GLP-1R form; Glucagon-like peptide 1 receptor (Homo sapiens), P43220; also: % of control where 0% means no effect
Target sequence (P43220 whole entry, looked up): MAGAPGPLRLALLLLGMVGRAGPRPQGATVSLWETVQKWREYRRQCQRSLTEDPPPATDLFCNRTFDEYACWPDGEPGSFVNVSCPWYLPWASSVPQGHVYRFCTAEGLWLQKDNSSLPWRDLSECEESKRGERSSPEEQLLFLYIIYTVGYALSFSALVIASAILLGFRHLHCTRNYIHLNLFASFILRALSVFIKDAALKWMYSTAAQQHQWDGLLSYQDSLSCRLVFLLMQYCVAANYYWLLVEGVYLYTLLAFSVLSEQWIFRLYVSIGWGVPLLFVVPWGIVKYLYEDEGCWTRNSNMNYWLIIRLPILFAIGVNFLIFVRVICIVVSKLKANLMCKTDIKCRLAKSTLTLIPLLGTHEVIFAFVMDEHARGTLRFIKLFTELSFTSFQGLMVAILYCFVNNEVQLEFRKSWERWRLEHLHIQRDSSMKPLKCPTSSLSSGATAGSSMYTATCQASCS
GLP1R inv ag = qHTS of GLP-1 Receptor Inverse Agonists (Inhibition Mode); HEK293 GLP-1R CRE-luciferase, luminescence, 24 h; GLP-1R form is constitutively active; 1.6% of 410,000 active; Glucagon-like peptide 1 receptor (Homo sapiens), P43220; Potency, µM (top dose mostly 38.3 µM), for inactives: at the top dose activity change, negative = inhibition, actives largely listed as inhibitors; AID 624417, 2012; also: % is scaled to controls: 0 for no effect and ±100 for the full control effect; nearly all actives have a fitted effect of over 55% in size
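Seeding at 200 cells/uL, 12 h culture, 24 hr compound treatment, then luciferase reagent and a luminescence read; cells are HEK293 stably expressing a constitutively active GLP-1R plus cAMP-responsive luciferase.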
PTHR1 agonist = qHTS for PTHR1 Agonists: Primary Screen; Parathyroid hormone/parathyroid hormone-related peptide receptor (Homo sapiens), Q03431; HEK293 GP2 PTHR1 cells, GloSensor cAMP luminescence, 1 h; 0.075% of 410,000 active; Potency, µM (doses to about 115 µM), inactives show top-dose activation, usual class: activators; also: nearly all actives have a fitted effect of over 55% in size
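HEK-293-derived GP2 cells expressing PTHR1 and a GloSensor cAMP reporter, 3,000/well, plated overnight, given luciferin plus IBMX (each 0.5 mM as added) for 1 h at 37 °C, then compound for 1 h at 37 °C. Luminescence was read after 15 min at room temperature.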
HEK293 tox = qHTS of GLP-1 Receptor Inverse Agonists: Cytotox Screen. HEK293 cAMP-luciferase reporter cells, luminescence, 24 h. Potency, µM (doses to about 38.3 µM), for the others: at the highest dose activity change, negative = inhibition, hits mostly inhibitors. 0.13% of 410,000 active. AID 624418, 2012;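 also: loss of luciferase light is scored as toxicity; % is scaled to controls: 0 for no effect and ±100 for the full control effect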
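Step one: seed cells (200 cells/uL, DMEM with 10% Nu serum, 1% pen-strep). Step two: 12-hour incubation at 37 deg C. Step three: pin 23 nL compound, incubate 24 hr. Step four: add luciferase reagent, read luminescence 12 min later.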
RGS4 inh = Inhibitors of Regulator of G Protein Signaling (RGS) 4: qHTS | Regulator of G-protein signaling 4 (Homo sapiens), P49798 | Transcreener GDP fluorescence polarization, RGS4-accelerated GTP hydrolysis | Potency, µM (titrated, usually from 114 µM), for the others: at the top dose activity change, negative = inhibition, actives largely listed as inhibitors | 0.039% of 390,000 active | AID 504845, 2011; also: % is scaled to controls: 0 for no effect and ±100 for the full control effect; nearly all actives have a fitted effect of over 75% in size
Target sequence (P49798 whole entry, looked up): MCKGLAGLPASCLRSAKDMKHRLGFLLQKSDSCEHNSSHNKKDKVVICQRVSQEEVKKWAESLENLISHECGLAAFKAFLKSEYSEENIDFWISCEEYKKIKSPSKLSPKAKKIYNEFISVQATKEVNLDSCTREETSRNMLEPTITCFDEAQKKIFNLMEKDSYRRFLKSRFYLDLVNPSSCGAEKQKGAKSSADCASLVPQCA
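MLSMR compounds (23 nl, pin-transferred) preincubated 10 min at room temperature with a 500nM (2x) first reagent, then RGS4 at 900nM (2x) plus Transcreener GDP mix added; fluorescence polarization (620/688 nm) read before and after 90 min at 30 °C.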
* marks the source's active call; other numbers are inactive results; i = inactive; ? = inconclusive; . = no result given; [ ] = dose if it differs, or a comment. Calls follow the shape of the dose curve; as a rule, active = well fitted curve in the direction sought with a large enough effect; inconclusive = small, poorly fitted or top-dose-only effect, or another doubt; inactive = no such curve, though single readings can be large; an effect the other way counts as inactive or inconclusive. Potency is read from the fitted curve at half-maximal effect.

SMILES	GLP-1R agonist	GLP1R inv ag	PTHR1 agonist	HEK293 tox	RGS4 inh
COc1ccc(CSc2nnc(Cc3sc(-c4ccccc4)nc3-c3ccccc3)o2)cc1	1%	10µM*	-5%[57.5 µM]	-4%	-18%
COc1cccc(Cn2c(SCC(=O)N(C)c3ccccc3)nc3ccccc32)c1	.	?	-35%	-4%	-3%
CC(C)N(CCNCC(O)COc1ccc(C(C)(C)c2ccccc2)cc1)C(C)C (stereo not given)	9%	4µM*	-28%	?	2%
CC(C)C1N=C(c2ccc3c(c2)OCO3)CC(c2ccccc2O)N1 (stereo not given)	-12%	11µM*	-83%	?	?
CC(C(=O)Nc1ccc(OC(F)(F)F)cc1)N1Cc2ccccc2C1=O (stereo not given)	.	?	50µM*	12%	-1%
CCN1CCN(CCNC(=O)c2ccc3c(c2)N(Cc2cccc(Cl)c2)C(=O)c2ccccc2S3=O)CC1 (stereo not given)	4%	?	12%	-24%	1%
CCN(CC)C(=O)C1CCCN(c2ccc([N+](=O)[O-])cc2/C=N/NC(=O)c2cccc(Br)c2)C1 (stereo not given)	-13%	2µM*	i	-19%	-37%[56.9 µM]
COc1ccc(C(=O)Nc2nc3nc(C)c(Cc4ccccc4)c(=O)n3[nH]2)cc1OC	.	0%	i	-4%	1%
O=C(CSc1ncc2c(n1)-c1ccccc1N(Cc1ccc(F)cc1)S2(=O)=O)NCCc1ccccc1	.	17%	i	1%	-9%
CCO[C@H]1OC(C(=O)Nc2ccccc2)=C[C@@H](c2ccc(Br)cc2)[C@@H]1CCCO	-1%	?	i	-17%	-18%
Nc1nonc1-c1nc2ccccc2n1CC(=O)Nc1cccc(C(F)(F)F)c1	.	?	-27%	-22%	-12%
CC(C)OC(=O)c1ccc(NC(=O)c2cccc(-n3cnnn3)c2)cc1	8%	7.1µM*	-34%	-24%	9%
COc1cc(C(=O)NCCSc2c(C)[nH]c3ccccc23)cc(OC)c1OC	.	11%	-2%	-11%	1%
Cc1ccc2ccc(C(Nc3ccccc3)c3ccccc3)c(O)c2n1 (stereo not given)	.	6.3µM*	-75%	6%	.
COc1ccc(NC2=NC(=S)N(c3ccccc3C)C23CCCCC3)cc1	-7%	7.9µM*	i	-20%	-5%
Cc1cccn2c(/C=N/OCc3cccc(F)c3)c(-c3ccc(Cl)cc3)nc12	-15%	?	i	-12%	1%
CCc1cc2c(cc3c(=O)n(CCCC(=O)NCc4cccc(Cl)c4)ncn32)s1	.	12%	i	-14%	14%
Cc1ccc(C2c3[nH]c4ccccc4c3CCN2C(=O)c2ccccc2Br)cc1 (stereo not given)	.	?	i	-9%	2%
CCOC(=O)c1c(NC(=O)CSc2nnnn2-c2ccccc2OCC)sc2c1CC(C)(C)NC2(C)C	10%	10µM*	-34%	?	-2%
COC(=O)N/N=C/c1cn(CCCOc2ccccc2)c2ccccc12	4%	10µM*	-96%	7%	5%
Cc1nn(CC(C)C)c(Cl)c1C(=O)N(c1ccc(Cl)cc1F)S(C)(=O)=O	-3%	8.9µM*	-11%	-12%	21%
C[C@]12C(=O)N(c3ccc(F)cc3)C(=O)N1[C@H]1c3ccccc3OC[C@@H]1[C@H]2c1ccccc1	-5%	?	i	-19%	1%
COc1ccc(-n2c(=O)c3c4c(sc3n(CC(=O)N3CCCCC3C)c2=O)CCC4)c(OC)c1 (stereo not given)	.	-4%	7%	-3%	-20%
O=C(NCCc1ccccc1)c1c[nH]c2ccccc2c1=O	-4%	-5%	-2%	-12%	.
Cc1noc(C)c1COC(=O)c1cccc(S(=O)(=O)N2c3ccccc3CC2C)c1 (stereo not given)	3%	14µM*	i	3%	-10%
SMILES	GLP-1R agonist	GLP1R inv ag	PTHR1 agonist	HEK293 tox	RGS4 inh
Cc1cccc(-c2noc(CCC(=O)NCCc3ccccc3)n2)c1	17%	?	-39%	1%	25%[56.9 µM]
COc1cc(/C=C2\CCC/C(=C\c3ccc(O)c(OC)c3)C2=O)ccc1O	-4%	?	-26%	8.9µM*	-51%
COc1ccc(/C=C2/SC(=O)N(CCNC(=O)C3CC(=O)N(Cc4ccccc4)C3)C2=O)cc1 (stereo not given)	18%	14%	i	-10%	.
CC(=O)c1ccc(NC(=S)NC(NC(=O)c2ccco2)C(Cl)(Cl)Cl)cc1 (stereo not given)	-17%	5µM*	-11%	-7%	-8%
Cc1ccc(Cl)cc1N1CCN(C(=O)CN2C(=O)COc3ccc(S(=O)(=O)N4CCCCCC4)cc32)CC1	0%	-21%	i	4%	10%
COc1cccc(CNC(=O)CCC2CCCN(Cc3cc4ccccc4o3)C2)c1 (stereo not given)	9%	11µM*	i	1%	1%
S=C(c1ccc(-c2ccc(Cl)cc2Cl)o1)N1CCCCC1	5%	10µM*	-15%	-3%	?
CCCOc1ccc(C(=O)Nc2ccc(N3CCOCC3)cc2N2CCOCC2)cc1OCC	-2%	11%	i	4%	.
CCOc1ccc(C2=C(C=C(C#N)C#N)C(c3ccccc3)c3ccccc3O2)cc1 (stereo not given)	-4%	6.3µM*	-25%	-12%	17%
CCN(CC)CC(O)c1ccc2ccc3ccc(O)cc3c2c1 (stereo not given)	-4%	11µM*	-24%	?	12%
O=C(C1CN(C(=O)c2cc3cc(Cl)ccc3o2)c2ccccc2O1)N1CCCCC1 (stereo not given)	-25%	11µM*	-42%	-31%	-15%
O=C(Nc1ccc2c(c1)OCO2)c1noc2c1CCCC2	1%	?	-24%	-9%	-7%
CCN(CC)c1ccc(NC(=O)CN2CCN(CC(=O)Nc3ccc(OC)cc3)CC2)cc1	2%	-10%	-2%	1%	-28%
CN(CC(=O)Nc1ccc2c(c1)OCCO2)S(=O)(=O)c1ccc(F)cc1	8%	9%	-2%	-12%	-15%
O=C(Cn1ncc(N2CCOCC2)c(Cl)c1=O)c1ccc(Cl)cc1	6%	-12%	-9%	5%	-11%
O=C1[C@H]2[C@@H](c3ccccc3)N[C@]3(CCCN(Cc4ccc(C(F)(F)F)cc4)C3=O)[C@H]2C(=O)N1Cc1ccccc1	-4%	11µM*	-46%	-1%	.
COc1cc(CN2CC(=O)N(c3ccc(C)c(Cl)c3)C2=S)cc(OC)c1OC	12%	8.9µM*	i	-19%	2%[56.9 µM]
COc1ccc(N2CCN(Cc3nc(Cc4cccc(F)c4)no3)C(C)C2)cc1 (stereo not given)	1%	5.6µM*	-10%	-2%	26%
Cc1cc(Br)ccc1NC(=O)CN1C(=O)C2C3CC(c4ccccc4)C(C3)C2C1=O (stereo not given)	-8%	10µM*	-40%	-14%	13%
COc1ccccc1CNC(=O)c1cc2ccc3ccc(C)[nH]c3c2n1	-2%	10µM*	-25%	-8%	-10%
N=c1n(CCN2CCCCC2)c2ccccc2n1CC(=O)c1ccc(Cl)c(Cl)c1	11%	5.6µM*	-5%	?	-13%
